According to PubChem BioAssay AID2546 (National Center for Advancing Translational Sciences (NCATS), 2010):
Among all 310,000 compounds or so, about 11,000 (3.5%) were called active. Another 8% or so got no clear call; they are omitted. Calls follow the shape of the dose curve; as a rule, active = well fitted inhibition curve with a large enough effect; inconclusive = small, poorly fitted or top-dose-only effect, or effect the other way; inactive = flat fitted curve, though single readings scatter. What follows is part of a selection rich in actives, with near analogues and random picks from the rest. Where a call stands in place of a potency, no number is given.
Potency is read from the fitted curve at half-maximal effect.

Test: VP16 counterscreen qHTS for inhibitors of ROR gamma transcriptional activity;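 also: Gal4-VP16 expression switched on by copper sulfate through the metallothionein promoter; nearly all actives have a fitted effect of over 50% in size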
Conditions: Drosophila S2 Gal4-VP16 UAS-luciferase, luminescence, 20 h; series mostly up to 53.6 µM
For CCN1C(=NCCc2cccnc2)N[C@@H](c2ccccc2)C(C(=O)OC)=C1C, the Potency was “inactive”. For Cc1ccc(OCC(=O)Nc2ccc(N3CCN(C(=O)c4ccco4)CC3)cc2)c(C)c1, the Potency was “inactive”. For CN(Cc1ccccc1)C(=O)c1ccc(COc2ccccc2)cc1, the Potency was “inactive”. With Cc1ccc(OCC(=O)NC(C)c2ccccc2)cc1C (centres undefined) the Potency was “inactive”. For Cc1cc(C2=NNC(=Nc3ccc(S(=O)(=O)N4CCOCC4)cc3)SC2)c(C)n1CC1CCCO1 (centres undefined), the Potency was “inactive”. With CCCn1nnnc1NCc1ccc(OC)cc1 the Potency was “inactive”. For CCN(CC)CC(=O)Nc1sc2c(c1C(=O)c1ccccc1C)CCC2, the Potency was 17.8 µM (active). For COc1cc(CN2CCCC(C(=O)c3ccc(SC)cc3)C2)cc(Cl)c1O (centres undefined), the Potency was “inactive”. For Cc1ccc(C(=O)Nc2nnc(-c3cccs3)s2)cc1C, the Potency was “inactive”. With COc1ccc(C(=O)c2c(C)c(CCC#N)n3ccccc23)c(OC)c1 the Potency was “inactive”. In the case of CN(C)CCNC(=O)c1[nH]nc2c1CCc1ccccc1-2, the Potency is reported as “inactive”. With C=CCSc1nnc(N2C(=O)C(O)=C(C(=O)c3ccco3)C2c2ccc(F)cc2)s1 (centres undefined) the Potency was “inactive”. With CN(C(=O)COC(=O)c1nc(Cl)ccc1Cl)C1CCS(=O)(=O)C1 (centres undefined) the Potency was “inactive”. In the case of NS(=O)(=O)c1ccc(CCNC(=S)Nc2ccc(S(N)(=O)=O)cc2)cc1, the Potency is reported as “inactive”. With COC(=O)N/N=C/c1cn(CCCOc2ccc(C)cc2)c2ccccc12 the Potency was 1 µM (active). With COc1ccc(CC(=O)Nc2nc(-c3ccc(F)c(F)c3)cs2)cc1OC the Potency was 15.8 µM (active). For COc1ccc(C(C(=O)NC2CCCCC2)N(C(=O)c2snc(C(N)=O)c2N)c2ccccc2OC)cc1 (centres undefined), the Potency was “inactive”. With CC(C)(C)C(=O)Cn1c(NCCO)nc2ccccc21 the Potency was “inactive”. With CCOC(=O)CSc1nnc(NC(=O)C2CC(=O)N(c3ccc(F)cc3)C2)s1 (centres undefined) the Potency was “inactive”. In the case of COc1cc(/C=N/O)cc(Br)c1OCc1cccc(Cl)c1, the Potency is reported as 11.2 µM (active). In the case of Cc1ccc(C(=O)N2CC(=O)Nc3ccc(F)cc3C2c2ccc(F)cc2)cc1 (centres undefined), the Potency is reported as “inactive”. In the case of CCOc1ccc(NC(=O)C(C)N2C(=O)c3ccccc3C2=O)cc1 (centres undefined), the Potency is reported as “inactive”. For S=C(NCc1ccc(Cl)cc1)NC1CCCCC1, the Potency was 7.94 µM (active). For COc1ccc(NC(=O)c2nc(-n3nc(C)cc3C)ccc2Cl)cc1Cl, the Potency was “inactive”. In the case of CC(C)CC(O)C1CCN(C(=O)CCc2nnc(-c3ccc4c(c3)OCO4)o2)CC1 (centres undefined), the Potency is reported as “inactive”. In the case of CNC(=O)C(=O)N/N=C/c1ccccn1, the Potency is reported as “inactive”. In the case of Cc1ccc(OCC(=O)Nc2ccc(S(=O)(=O)Nc3ccccn3)cc2)cc1, the Potency is reported as “inactive”. In the case of CCn1c(/C=N/NC(=O)c2ccc(OC)cc2)nc2ccccc21, the Potency is reported as “inactive”. For CCCCC1S/C(=N/N=C/c2cccs2)NC1=O (centres undefined), the Potency was 0.316 µM (active). For COc1ccc(-c2cc(C(=O)N3CCN(Cc4ccc5c(c4)OCO5)CC3)on2)cc1OC, the Potency was “inactive”. For CN(Cc1ccccc1Cl)C(=O)C1CCC(=O)N(CCc2cccc(F)c2)C1 (centres undefined), the Potency was “inactive”. In the case of COc1ccc(NC(=O)Cn2ncn3c(cc4ccccc43)c2=O)c(OC)c1OC, the Potency is reported as “inactive”. With CC(C)c1nc(CNC(=O)CC2C(=O)NCCN2Cc2cccc(F)c2F)cs1 (centres undefined) the Potency was “inactive”. For O=C1Nc2ccccc2/C1=C/c1ccnc2ccccc12, the Potency was “inactive”. For CC1=C(C(N)=O)C(c2ccc(F)cc2)n2nc(CCCO)nc2N1 (centres undefined), the Potency was “inactive”. In the case of COc1ccc(C(=O)NC2CC2)cc1OC1CCN(C/C=C/c2ccccc2)CC1, the Potency is reported as “inactive”. In the case of Cc1c(C)c2c(OCC(=O)NCCCO)cc3c(c2oc1=O)CCC(C)(C)O3, the Potency is reported as “inactive”. For CCCN1CCn2c3c(c4cc(Br)ccc42)CCCC31 (centres undefined), the Potency was “inactive”. In the case of Cc1ccnc(N2CCCC(C(=O)NC3CC3)C2)n1 (centres undefined), the Potency is reported as “inactive”. In the case of CN(c1cccc(NC(=O)c2ccc(CN3CCc4ccccc4C3)cc2)c1)S(C)(=O)=O, the Potency is reported as “inactive”. With O=C(/C=C/c1ccc2c(c1)OCCO2)c1ccc(O)cc1 the Potency was 4.47 µM (active). In the case of OCCNc1nc2ccccc2n1-c1ncnc2sc3c(c12)CCC3, the Potency is reported as 10 µM (active). With Nc1nc(-c2ccccc2)cc(-c2ccccc2)n1 the Potency was “inactive”. For COc1ccc(-c2nc3c(s2)CCc2onc(-c4ccc(OC)cc4)c2-3)cc1, the Potency was “inactive”. For CC1CCCCC1NC(=O)c1cn(C)c2ccc(S(=O)(=O)N3CCOCC3)cc2c1=O (centres undefined), the Potency was “inactive”. In the case of C/C(=N\N(C)C)c1ccc(OCCOc2ccc([N+](=O)[O-])cc2)cc1, the Potency is reported as “inactive”. In the case of COc1cccc(OC)c1C(=O)Nc1c(C(=O)N2CCN(c3ccccn3)CC2)oc2ccccc12, the Potency is reported as “inactive”. In the case of CCOC(=O)c1c(C)[nH]c(=S)c(C#N)c1-c1ccccc1, the Potency is reported as 17.8 µM (active). For CN(c1ccccc1)S(=O)(=O)c1ccc2[nH]c(=O)[nH]c2c1, the Potency was “inactive”. For CC(C)n1c(-c2ccncc2)n[nH]c1=S, the Potency was “inactive”. For COc1ccc(C2(O)C(=O)Nc3ccccc32)cc1 (centres undefined), the Potency was “inactive”. With O=C(Nc1ccc2c(c1)OCCO2)c1ccc(Cl)c(S(=O)(=O)N2CCCCC2)c1 the Potency was “inactive”. With COC(=O)c1ccc2c(=O)n(CCN3CCOCC3)c(SCC(=O)Nc3cccc(OC)c3)nc2c1 the Potency was “inactive”. In the case of O=C(CSCc1ccccc1)N1CCc2ccccc21, the Potency is reported as “inactive”. With Cc1cc(C(=O)N/N=C/c2ccccc2[N+](=O)[O-])c(C)o1 the Potency was “inactive”. For COc1cc(S(=O)(=O)Nc2ncn[nH]2)ccc1Cl, the Potency was “inactive”. For C/C(=N\NC(=O)c1cccnc1)c1ccc(-c2ccccc2)cc1, the Potency was “inactive”. For CCS(=O)(=O)N1Cc2ccccc2CC1C(=O)Nc1nc2ccc(F)cc2s1 (centres undefined), the Potency was 11.2 µM (active). In the case of CC(C)NC(=O)C(c1ccc(F)cc1)N(C(=O)CCC(=O)Nc1ccccn1)c1ccccc1F (centres undefined), the Potency is reported as “inactive”. With CCc1ccccc1NC(=O)c1ccc2snnc2c1 the Potency was “inactive”. For CCCn1c(=S)[nH]c2ccc(C(F)(F)F)cc21, the Potency was “inactive”. For CN(Cc1cccnc1)C(=O)c1cc(COc2ccc3ncccc3c2)on1, the Potency was 2.82 µM (active). In the case of NC(=O)c1cc2ccccc2o/c1=N/NC(=O)c1cccc(F)c1, the Potency is reported as “inactive”. With O=C(Nc1nc(-c2ccc(-c3ccccc3)cc2)cs1)c1cnccn1 the Potency was 2 µM (active). In the case of COc1ccc(CNS(=O)(=O)c2ccc(-c3cnc(C4CC4)o3)cc2)cc1, the Potency is reported as “inactive”. In the case of Cc1cc(C)n(-c2cc(Oc3ccccc3)ncn2)n1, the Potency is reported as “inactive”. In the case of COC(=O)c1cc(NS(=O)(=O)c2ccc3c(c2)c(=O)n(C)c(=O)n3C)cc(C(=O)OC)c1, the Potency is reported as “inactive”. For O=C(Cc1ccccc1F)NC1CCSc2ccccc21 (centres undefined), the Potency was “inactive”. With Cc1ccc(CNC(=O)CCN2C(=O)[C@@H]3Cc4ccccc4CN3C2=O)cc1 the Potency was “inactive”.
